Results published in PubChem BioAssay AID1117319 (Southern Research Institute, 2015).
About 1,500 (0.58%) of roughly 260,000 compounds were called active. Not shown: some 5% with an inconclusive outcome.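 The calls were made as follows: active = inhibition above a set limit at one or more doses, reproduced on every date tested; inconclusive = results disagree between test dates, or hit never tested in dose response; inactive = the rest.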 These entries were drawn from the full list. Potency and affinity values are given separately.

The compounds below were run against Virion infectivity factor (Human immunodeficiency virus type 1 group M subtype B (isolate BH10)) + Virion infectivity factor (Human immunodeficiency virus type 1 group M subtype B (isolate BRU/LAI)) + Virion infectivity factor (Human immunodeficiency virus type 1 group M subtype B (isolate PCV12)) + Virion infectivity factor (Human immunodeficiency virus type 1 group M subtype B (isolate HXB2)) + DNA dC->dU-editing enzyme APOBEC-3G (Homo sapiens) (UniProt P69720+P69721+P69722+P69723+Q9HC16) (assay: HIV-1 Vif–A3G interaction blockers – biochemical, TR-FRET, GST-Vif 1-94, biotin-A3G peptide, dose response retest, primary screen (AID 1117319;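 also: Vif residues 1-94 fused to GST binding biotinylated APOBEC3G peptide 110-148; 0% = full assay without inhibitor and 100% = GST in place of GST-Vif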)). Conditions: TR-FRET GST-Vif / biotin-A3G peptide binding; hits give high values.

inhibition, inactive:
CSCCC(NC(=O)/C(=C\c1ccc(Cl)cc1)NC(=O)c1ccccc1)C(=O)O (centres undefined) 1.24%
COc1ccc(-n2c(C)c3c(OC)cccc(=O)c3c2C)cc1 32.9%
COc1cccc(=O)c2c(C)n(-c3cc(C)cc(C)c3)c(C)c12 21.8%
CCOc1ccccc1C(c1c(C)n(C)n(-c2ccccc2)c1=O)c1c(C)n(C)n(-c2ccccc2)c1=O -1.18%
CCOc1ccccc1-c1cc(-c2ccccc2)nc2c1c(=O)n(C)c(=O)n2C -7.81%
COc1ccc(CNC(=O)Cn2cnc3c(OCc4ccccc4)ncnc32)cc1 -3.17%
Cc1ccc(S(=O)(=O)Nc2ccccc2-c2ccccc2)cc1 -0.15%
Cc1ccc(S(=O)(=O)c2c(C)nn(C(C)(C)C)c2OC(=O)CC(C)C)cc1 -0.23%
CCN1CCN(C(=O)Cn2cnc3sc(C)c(S(=O)(=O)N4CCN(c5ncccn5)CC4)c3c2=O)CC1 6.94%
CN=c1scc(C)n1/N=C/c1cc(Br)c(O)c(OC)c1 17.7%
CCN=c1scc(-c2cccs2)n1/N=C/c1cc(OC)ccc1O 11.2%
CN=c1scc(-c2ccccc2F)n1/N=C/c1ccc[nH]1 3.11%
COCCN=c1scc(-c2cccs2)n1/N=C(\C)c1ccco1 -4.46%
CCOc1ccc(C(=O)NCC(C)C)cc1 1.08%
Cc1ccc(C)c(NC(=O)N2CCc3ccccc3C2)c1 -0.5%
Cc1cc(C)n(CC2CC(=O)N(c3ccc(Cl)cc3)C2=O)n1 (centres undefined) -0.66%
CC(=O)N1CCN(C(=O)c2ccc(Oc3ccccc3)cc2)CC1 -9.55%
Cc1ccc(N2C(=O)CN(Cc3sccc3C)C2=S)cc1C 8.31%
CC1C/C=C/C=C/C=C/C=C/C(O[C@@H]2O[C@H](C)[C@@H](O)[C@H](N)[C@@H]2O)CC2OC(O)(CC(O)CC3OC3/C=C/C(=O)O1)CC(O)C2C(=O)O (some centres undefined) -4.31%
COc1ccc(C(=O)O/N=C(\N)c2ccccc2)c(OC)c1 2.57%
O=C1NC2(CCCCC2)C(=O)N1Cc1cc(=O)n2ccsc2n1 -0.24%
CC(C(=O)NCc1ccc2c(c1)OCO2)c1ccc([N+](=O)[O-])cc1 (centres undefined) 6.03%
Nc1nc(SCc2ccccc2)c2[nH]cnc2n1 -9.37%
CNc1ncnc(Sc2nc(N)nc3nc[nH]c23)c1[N+](=O)[O-] 16.1%
CC1(C)C2C(Cl)(Cl)C2(C)c2ccccc2N1C=O (centres undefined) -2.3%
COc1ccc(-c2nc3ccccc3n2OCC(=O)O)cc1 15.9%
COc1ccc(-c2nc3ccccc3n2OC(C)C(=O)O)cc1 (centres undefined) -3.4%
Cn1[nH]c(C(F)(F)F)c(C=NCc2ccc(Cl)cc2)c1=O -4.02%
COc1cccc(-c2cc3c(=O)n(-c4ccccc4)c(=S)[nH]c3s2)c1 -16.9%
Cc1c(C)n2c3c(cccc13)CC2 3.05%
O=C(Nc1cccc(C(F)(F)F)c1)c1ccco1 -3.65%
CC(=O)c1ccc(NC(=O)c2cccc(NC(=O)c3ccccc3)c2)cc1 -13.5%
O=C(Nc1ccc(N2CCOCC2)cc1)c1ccc2nc(-c3ccco3)c(-c3ccco3)nc2c1 10.5%
O=C(Nc1cccc(-c2nnc(-c3ccco3)o2)c1)c1ccccc1 -5.38%
O=C(c1ccccc1)c1ccc2nc(-c3ccco3)c(-c3ccco3)nc2c1 3.26%
O=C(Nc1ccccc1)c1cccc(C(F)(F)F)c1 0.71%
COc1ccc2cc(C3=CC(=O)CC(C)(C)C3=O)ccc2c1 4.18%
Cc1cc(C)nc(-n2ncc3c2CCCC3=O)n1 -7.41%
COc1ccc([C@@H]2C[C@H]3[C@@H](CN2S(=O)(=O)c2ccccc2)C(=O)C[C@@H](c2ccccc2F)N3S(=O)(=O)c2ccc(C)cc2)cc1 -4.64%
CC1CCOC2(O1)C(=O)N(CN1CCN(c3cccc(Cl)c3)CC1)c1ccccc12 (centres undefined) 16.9%
Cc1ccc(Nc2nc(=O)[nH]nc2C)cc1 23.2%
COCCNC(C(=O)Nc1ccc([N+](=O)[O-])cc1Br)c1ccccc1 (centres undefined) -2.09%
Cc1noc(NS(=O)(=O)c2ccc(NC(=O)CCCOc3ccc(Cl)cc3Cl)cc2)c1C 2.83%
Cc1nnc(NC(=O)CSc2nnc(NC(=O)C(C)(C)C)s2)s1 22.2%
C=CCSc1nnc(NC(=O)CSc2ccccn2)s1 -2.29%
C#CCOCCOCCOCCNc1nc(N2CCN(C(=O)[C@H](Cc3ccc(O)cc3)n3cc([C@@H](N)C(C)CC)nn3)CC2)nc(N2CCN(C(=O)[C@H](CCCCN)n3cc([C@@H](N)CO)nn3)CC2)n1 (some centres undefined) -12.6%
O=C(COc1c(F)c(F)cc(F)c1F)NNC(=O)CC1CCS(=O)(=O)C1 (centres undefined) -4.18%
CC1CN(S(=O)(=O)c2cccc(C(=O)OCC(=O)NCc3ccccc3)c2)CC(C)O1 (centres undefined) -6.28%
COc1ccc(N2C(=O)c3ccccc3NC2c2ccccc2O)cc1 (centres undefined) -3.39%
Cc1ccc(N2C(=O)c3ccccc3C2C(=O)c2cc(C)ccc2O)cc1 (centres undefined) 30.2%
CC(=O)SC1CC(=O)N(c2ccc(C(C)(C)C)cc2)C1=O (centres undefined) -11.1%
O=C(NCCc1ccccc1)c1ccc2nccnc2c1 28.7%
CCc1nc2ccc(C(=O)NCCc3ccc(OC)c(OC)c3)cc2nc1CC 0.19%
O=C(NCc1ccccn1)c1ccc(=O)oc1 11.6%
O=C(NCc1ccccn1)c1ccc(NC(=O)c2ccco2)cc1 1.9%
COc1ccc(CCNC(=O)c2cc(-c3ccco3)on2)cc1OC -1.47%
O=C(NCCc1ccccc1)c1cc(-c2ccco2)on1 25.6%
COc1ccc(C(=O)NCc2ccccn2)cc1 19.1%
O=C(NCCc1ccccc1)c1coc(=O)c(Br)c1 -22.2%
